Test results published in PubChem BioAssay.
Active and inactive are the calls of the source. Cut-off read from the data, not from the text of the source, unless noted: active = inhibition above about 44%; inactive = the rest.

How the values were obtained:
[1] = StAR promoter reporter inhibitors, counter-screen for LRH-1 inverse agonist project, cell-based, luminescence, high throughput (AID 651611; in the data active = inhibition above about 28%); conditions: StAR promoter luciferase reporter counterscreen, at 3.6 µM, active compounds read high
[2] = molecular target: Nuclear receptor subfamily 5 group A member 2 (Homo sapiens) (UniProt O00482); assay: LRH-1 (NR5A2) inverse agonists, retest, confirmation, cell-based, luminescence (AID 651613; in the data active = inhibition above about 42%;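 note: HEK293T cells co-transfected with LRH-1 and StAR promoter luciferase reporter; 0% = vehicle wells and 100% = parental cells lacking receptor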); conditions: cell-based LRH-1 luciferase reporter, inverse agonism; at 3.6 µM; active compounds read high
Chain of Nuclear receptor subfamily 5 group A member 2 (Homo sapiens) (O00482 whole entry, looked up): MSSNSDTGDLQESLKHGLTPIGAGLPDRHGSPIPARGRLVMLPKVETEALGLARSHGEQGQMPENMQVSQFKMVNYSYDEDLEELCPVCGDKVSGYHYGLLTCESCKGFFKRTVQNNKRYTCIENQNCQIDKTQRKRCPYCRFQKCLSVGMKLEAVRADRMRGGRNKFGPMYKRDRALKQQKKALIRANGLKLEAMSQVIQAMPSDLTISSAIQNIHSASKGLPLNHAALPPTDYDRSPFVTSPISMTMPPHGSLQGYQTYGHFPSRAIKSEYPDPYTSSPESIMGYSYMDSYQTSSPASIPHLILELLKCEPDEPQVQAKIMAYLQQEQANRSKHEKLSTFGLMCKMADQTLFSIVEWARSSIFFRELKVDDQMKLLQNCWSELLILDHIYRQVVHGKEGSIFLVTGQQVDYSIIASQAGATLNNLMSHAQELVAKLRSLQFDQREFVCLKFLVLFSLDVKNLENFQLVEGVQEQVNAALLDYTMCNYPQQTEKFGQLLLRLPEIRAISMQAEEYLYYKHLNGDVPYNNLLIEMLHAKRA

[3] = molecular target: Steroidogenic factor 1 (Homo sapiens) (UniProt Q13285); assay: SF1 (NR5A1) inverse agonists, counter-screen for LRH-1 inverse agonist project, cell-based, luminescence, high throughput (AID 651614); conditions: cell-based SF1 luciferase reporter, at 3.6 µM, active compounds read high;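 note: cells cotransfected with StAR promoter reporter and SF1 expression vector; 0% = vehicle on cells with receptor and 100% = vehicle on cells lacking receptor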
Chain of Steroidogenic factor 1 (Homo sapiens) (Q13285 whole entry, looked up, the tested form may be a part): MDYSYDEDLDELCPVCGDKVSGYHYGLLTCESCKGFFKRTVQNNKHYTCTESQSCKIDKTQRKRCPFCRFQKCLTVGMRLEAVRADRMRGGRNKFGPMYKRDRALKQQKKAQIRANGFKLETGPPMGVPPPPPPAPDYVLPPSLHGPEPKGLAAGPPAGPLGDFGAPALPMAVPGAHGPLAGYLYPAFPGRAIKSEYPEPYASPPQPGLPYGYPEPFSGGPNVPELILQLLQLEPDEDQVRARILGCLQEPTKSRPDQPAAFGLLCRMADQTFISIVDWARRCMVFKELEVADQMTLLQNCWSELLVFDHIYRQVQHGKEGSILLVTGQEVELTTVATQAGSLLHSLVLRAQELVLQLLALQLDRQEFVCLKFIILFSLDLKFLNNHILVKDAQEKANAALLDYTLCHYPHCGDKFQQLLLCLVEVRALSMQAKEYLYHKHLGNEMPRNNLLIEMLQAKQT

[4] = VP16 transactivation reporter inhibitors, counter-screen for LRH-1 inverse agonist project, cell-based, luminescence, high throughput (AID 651615; in the data active = inhibition above about 33%); conditions: Gal4-VP16 luciferase reporter cells, at 3.6 µM, active compounds read high

SMILES | inhibition [1] | inhibition [2] | inhibition [3] | inhibition [4]
O=C(Nc1ccc(S(=O)(=O)N2CCOCC2)cc1)c1ccc([N+](=O)[O-])o1 | 17.6% (inactive) | 57.5% (active) | 65.2% (active) | -5.86% (inactive)
Cc1nn(CC(=O)Nc2ccc(N3CCOCC3)cc2)c(C)c1Cl | -2.18% (inactive) | 44.3% (active) | 29.8% (inactive) | -1.64% (inactive)
COc1ccc(Oc2ccc(NC(=O)c3ccccc3C)cc2)cc1 | 8.67% (inactive) | 38.8% (inactive) | 40.1% (inactive) | -18.1% (inactive)
CC1(C)CC2CC(C)(CN2S(=O)(=O)c2ccc(C(=O)Nc3cccc(S(=O)(=O)N4CCOCC4)c3)cc2)C1 (stereo not drawn) | 13% (inactive) | 59% (active) | 56.4% (active) | 56% (active)
COc1ccc(N=C2NN=C(c3c(C)[nH]c4ccccc34)CS2)cc1 | -7.38% (inactive) | 43.1% (active) | 32.1% (inactive) | -7.14% (inactive)
CCCN(CC(=O)Nc1ccccc1C)CC(=O)Nc1ccc(Br)cc1F | 8.48% (inactive) | 58.6% (active) | 51.6% (active) | 1.69% (inactive)
COc1cc(/C=N/Nc2snc(SC)c2C#N)ccc1O | 13.1% (inactive) | 28.3% (inactive) | 44.1% (active) | -90.8% (inactive)
COC(=O)c1ccc(NC(=O)CN2CCN(c3ccc(Cl)cc3)CC2)cc1 | -0.66% (inactive) | 52.3% (active) | 45.8% (active) | 2.51% (inactive)
CCCc1cc(=O)oc2cc(OCC(=O)NCCc3c[nH]c4ccc(OC)cc34)ccc12 | 6.12% (inactive) | 28.9% (inactive) | 40.4% (inactive) | -23.9% (inactive)
Cc1ccc(NC(=O)c2ccc([N+](=O)[O-])o2)cc1S(=O)(=O)N1CCOCC1 | 17.7% (inactive) | 58.5% (active) | 58.8% (active) | -4.03% (inactive)
C#CCN(C[C@@H]1[C@@H](OC(=O)NCc2ccc(OC)c(OC)c2)[C@@H](OC(=O)NCc2ccc(OC)c(OC)c2)CN(C(=O)OC(C)C)N1C(=O)OC(C)C)S(=O)(=O)c1ccc(C)cc1 | 1.68% (inactive) | 35.2% (inactive) | 30.1% (inactive) | 10.3% (inactive)
O=C(CN(Cc1ccccc1)C(=O)CCl)c1cccc(Br)c1 | 19% (inactive) | 55.7% (active) | 51.8% (active) | -1.2% (inactive)
O=C(Nc1ccc2c(c1)CCCN2C(=O)c1ccco1)c1cc([N+](=O)[O-])ccc1Cl | 51.9% (active) | 39.3% (inactive) | 59.1% (active) | 33.9% (active)
O=C(C[C@H]1CC[C@@H]2[C@H](COC[C@H](O)CN2Cc2cccc(C(F)(F)F)c2)O1)NCCc1ccccc1 | 2.1% (inactive) | 8.97% (inactive) | 15.7% (inactive) | 1.55% (inactive)
COc1ccc(CCNC(=O)CSc2nnc(CNC(=O)c3cccs3)o2)cc1OC | 4.32% (inactive) | 56.7% (active) | 50% (active) | 1.47% (inactive)
O=[N+]([O-])c1cnccc1Nc1ccc(F)cc1 | 13.2% (inactive) | 66.8% (active) | 55.2% (active) | 9.14% (inactive)
CCOc1ccc(OCCC(=O)OCC(=O)Nc2ccc3c(c2)OCCO3)cc1 | -6.27% (inactive) | 41.5% (active) | 37.1% (inactive) | -6.23% (inactive)
O=C(CN1C(=O)NC2(CCOc3ccccc32)C1=O)Nc1cccc([N+](=O)[O-])c1 (stereo not drawn) | 13.7% (inactive) | 58.6% (active) | 53.6% (active) | -15.2% (inactive)
c1ccc2c(c1)C1=NCCN1c1ccccc1-2 | 20% (inactive) | 104% (active) | 50.2% (active) | 87.8% (active)
Cc1cc(/C=N/NC(N)=S)c(C)n1-c1ccc(Cl)c(Cl)c1 | 7.41% (inactive) | 44.5% (active) | 39.2% (inactive) | 22.5% (inactive)
COc1ccccc1Nc1nc(NCCCCO)nc(N2CCCC2)n1 | 10.5% (inactive) | 30.2% (inactive) | 38.3% (inactive) | 5.34% (inactive)
C=CCNC(=S)N/N=C(\C)c1ccccn1 | 89.3% (active) | 95.5% (active) | 88.6% (active) | 54.8% (active)
O=C(Nc1ccc(S(=O)(=O)N2CCOCC2)cc1)c1cccc([N+](=O)[O-])c1 | -6.54% (inactive) | 56.9% (active) | 50.2% (active) | -5.35% (inactive)
CC(C)NC(=O)CN1CCN(C(=O)CCl)CC1 | 1.19% (inactive) | 52.8% (active) | 27.2% (inactive) | 7.31% (inactive)
CC1CCC2(CC1)NC(=O)N(CC(=O)Nc1ccc3c(c1)CCC3)C2=O (stereo not drawn) | 39.1% (active) | 49.1% (active) | 48.9% (active) | 12.8% (inactive)
NC(=O)COc1ccc2c3c(c(=O)oc2c1)CCCCC3 | -1.98% (inactive) | 40.5% (inactive) | 41.6% (inactive) | 0.54% (inactive)

SMILES | inhibition [1] | inhibition [2] | inhibition [3] | inhibition [4]
O=C(CSc1n[nH]c(-c2ccccn2)n1)Nc1ccc(Cl)cc1 | 36.3% (active) | 70% (active) | 67.1% (active) | 41.4% (active)
CCCc1cc(=O)oc2cc3occ(C)c3cc12 | -0.89% (inactive) | 42.1% (active) | 37.8% (inactive) | 1.16% (inactive)
O=C(c1ccccc1)c1ccc2nc(N3CCN(C(=O)c4ccco4)CC3)c3nncn3c2c1 | 3.94% (inactive) | 43% (active) | 44.3% (active) | -14.2% (inactive)
CCOc1ccc(CCNC(=O)COC(=O)CCC(=O)c2cccs2)cc1OCC | -0.72% (inactive) | 45.3% (active) | 51% (active) | -6.57% (inactive)
O=C(COC(=O)CCN1C(=O)C2CC=CCC2C1=O)NCCc1ccc(F)cc1 (stereo not drawn) | 7.75% (inactive) | 63.2% (active) | 55% (active) | -1.34% (inactive)
O=C(NC1CCCCC1)c1ccc([N+](=O)[O-])o1 | 24.6% (inactive) | 54.9% (active) | 54.4% (active) | -17.1% (inactive)
O=C(N/N=C/c1ccc([N+](=O)[O-])o1)c1ccccc1-n1cccc1 | 32.3% (active) | 71.6% (active) | 63.4% (active) | 0.97% (inactive)
O=C(CCl)N(c1ccc(Cl)cc1)c1c[nH]c2ccccc12 | 25.4% (inactive) | 67.1% (active) | 58% (active) | 30.4% (inactive)
O=C(c1ccoc1)N1CCN(c2cc(-c3ccco3)nc3cc(-c4ccccc4)nn23)CC1 | 46.1% (active) | 50.1% (active) | 48% (active) | 19.7% (inactive)
CC(=O)N1CCc2c(sc(NC(=O)c3ccc([N+](=O)[O-])o3)c2C#N)C1 | -28.6% (inactive) | 36% (inactive) | 43.8% (active) | -119% (inactive)
CCOc1ccc(NC(=O)CSc2nnc(C(C)C)n2CC)cc1 | 0.92% (inactive) | 49.3% (active) | 50.3% (active) | -3.19% (inactive)
Cc1cc([N+](=O)[O-])ccc1NCc1ccc2ccccc2c1 | 1.75% (inactive) | 43.1% (active) | 38.8% (inactive) | 2.64% (inactive)
COc1ccc(OC)c(CCNC(=O)C(C)n2nc(C)c3c(C)n(-c4ccc(C)cc4)nc3c2=O)c1 (stereo not drawn) | 15.2% (inactive) | 64% (active) | 55.6% (active) | 51.2% (active)
COC(=O)c1ccc(N2CCCCC2)c(NC(=O)c2ccco2)c1 | 9.72% (inactive) | 55.3% (active) | 61.5% (active) | 4.64% (inactive)
C=CC[n+]1c(-c2ccc(Cl)cc2Cl)csc1Nc1c(C)n(C)n(-c2ccccc2)c1=O | 10.3% (inactive) | 58.7% (active) | 61% (active) | 27.5% (inactive)
OC1(c2ccc(OC(F)F)cc2)CSC(=Nc2cccnc2)N1C1CC1 (stereo not drawn) | 11.3% (inactive) | 43.3% (active) | 48.8% (active) | 40% (active)
COc1ccccc1NC(=O)CN1CCN(CC(=O)Nc2ccc3c(c2)OCO3)CC1 | 7.22% (inactive) | 54.4% (active) | 50.7% (active) | 0.21% (inactive)
Cc1cccc(NC(=O)c2ccc([N+](=O)[O-])o2)c1C | 24.6% (inactive) | 64.2% (active) | 60.4% (active) | -8.95% (inactive)
Cc1ccc(CNC(=O)c2ccc([N+](=O)[O-])o2)cc1 | 16.4% (inactive) | 57% (active) | 60.8% (active) | -5.02% (inactive)
CCCCNC(=O)COC(=O)c1c2c(nc3ccccc13)/C(=C\c1cccs1)CC2 | -10.4% (inactive) | 34.9% (inactive) | 12.3% (inactive) | 26.5% (inactive)
O=C(Cc1ccc(S(=O)(=O)N2CCCC2)s1)Nc1cccc([N+](=O)[O-])c1 | 7.13% (inactive) | 51.3% (active) | 46.5% (active) | 1.81% (inactive)
Cc1cc(OCC(=O)Nc2nccs2)c2c(C)c(C)c(=O)oc2c1 | 42% (active) | 74.5% (active) | 66.2% (active) | -127% (inactive)
C=CCNc1nc2c(c(=O)n(C)c(=O)n2C)n1CCCCCC | 28.9% (active) | 73% (active) | 54.9% (active) | 47.2% (active)
CCCc1nc2cc(C)c(Br)c(C)n2c1Cc1ccc(OC)cc1C | 15.2% (inactive) | 48.3% (active) | 45.3% (active) | 5.35% (inactive)
O=C(Nc1ccccn1)c1ccc([N+](=O)[O-])o1 | 14.3% (inactive) | 58.2% (active) | 59.1% (active) | -16.1% (inactive)
Cc1onc(-c2cccc(Cl)c2Cl)c1C(=O)O/N=C(\N)c1ccc([N+](=O)[O-])o1 | 11.8% (inactive) | 69.7% (active) | 67.3% (active) | -4.83% (inactive)
